Among the data in the supplement of paper PMC6555819 are PBM binding z-score values, retold here.

The first assay deals with PPARg DBDmut IVT, anti-PPARg (DBD mutation: PPARg1 K132A/R137A, NR concentration 270 nM). The assay can be described thus: PBM binding z-score (relative to random genomic background probes); higher = stronger binding; sequences stand for … in GC…GCGATTGACAGCGTAGAATGAAGG
In a few lines: (§1)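 Antibodies against each partner of ligand-free nuclear receptor dimers (one per run) detected binding on custom Agilent 4×180K protein-binding microarrays after 1 h incubation. The double-stranded probes had 34-nt variable regions carrying direct-repeat seeds, single-nucleotide variants, half-site ablations and random human genomic background sequences. Binding z-scores, from regression-normalized fluorescence, use the random background probes as reference.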
The sequence GCAGACAGGTGAAACGCAGATAACTCAGGGTGGC registered a PBM binding z-score of -0.959.
Sequence AGAATGAGGTTAAGATCACGGAAACAGAATACAT registered a PBM binding z-score of 0.711.
As for ATCGAAAGGTCGTAGGTGAGTATACCCACCCGAA, the PBM binding z-score worked out at 0.645.
As to CCTATTAGTCGACCATAAGGGCAACCGAAGCTCG, the PBM binding z-score was -1.02.
Take ACAGACAGGTGATGGAGGTAACTCAGGCTATCAT: the PBM binding z-score is -0.142.
For the sequence TCTAGCAGGCCAGAGGGTCACTCCAGAGGTACGG, the PBM binding z-score is -1.75.
Sequence AGAACTAGGGCACGCTGAGTTGATAGCAGAGTAG yielded a PBM binding z-score of 2.05.
Turning to CGTCAAAGTTCAAGGTAACTTAACAGAAAGCAGC, the PBM binding z-score turned out to be 0.0202.
CCTAGCAGGCCAAACTGGGTCACTCAAGGCTTGA displayed a PBM binding z-score of -1.09.
Turning to TAAATGAGGTTATAAGATCAGGGAACGTTGCAAA, the PBM binding z-score is 1.61.
The same measure, in the same setting: with CCTACTGGGCCACGAAAGGTCATTAATTCAGTGA the figure was 0.266; with GCTGCTAGGTCAACTGATGGACAGCTAAAGCTCG, -0.4; with AATCGGAGGACAAAGGTCAGAGCTACGCCAGTGA, -0.0229.
On the same count and under the same terms, with TCGAGTAGGTTAGTCGGGGCATTCAGCCAACATA the figure was -0.18; with TCATATAGGTAAACAGGTGAAATTCCGTAAGTTA, 1.49.
CGAACTAGGTCATCCAGGACAGTGAGTACATTGA came in with a PBM binding z-score of 1.36.
Sequence ATACCAAGGTGATCGTGAGGTCGCTGATACTAAC registered a PBM binding z-score of 0.406.
As to TCGAGTAGGTTCGTCGGGGCATTCAGCCAACATA, the PBM binding z-score was -1.13.
Same read-out and setting: as for TAGCCTAGGTCAGATAGGGCCAGTATACGCTATA, the figure is 0.324; as for CAAACTAGGTCACCGGAAGGTCACAGTCCGCATG, 1.61.
As for CACACTAGGTCAAGGTCAAAGTCGGTTTGTGCCA, the PBM binding z-score worked out at 5.72.
Turning to ACTATTAGTTGAGACGAGGGCAACCAATAGGTTG, the PBM binding z-score was 0.799.
The sequence ATATGTAGGGTAGCTGGGGTCATTCAGACTAGGC had a PBM binding z-score of 3.4.
As to CCGAGTAGGATATGGGGCATTCAGGCAACGGTGA, the PBM binding z-score is -0.813.
In turn, ATCGACAGGTCGTGAGGTGAGTATACAGAAAGGC showed a PBM binding z-score of -0.491.
The sequence GCGTCTGGGGCATCAGCAGGTTACCATAACTTAA had a PBM binding z-score of -0.371.
As to CCGACTGGGGCAAGGCTACCATAACGCACAGCCA, the PBM binding z-score was -0.37.
The same measure, in the same setting: as for CAAACTAGGTCACCGGTAGGTCAAAGTCCGCATG, the figure is 4.14.
The same measure, in the same setting: as for TCTTGTAGATCAGCAGTTTAAGAAAGCTGGCCAA, the figure is 0.0418; as for CAGCCTAGGTCAGGCCCAGTATAGGAGGAACGTT, -1.02.
ATATATAGGTTAGCTGGGGTCATTCAGACTAGGC came in with a PBM binding z-score of 1.71.
Same read-out and setting: as for GCTTACGGTTCAAAGGTTATAGCATGAATAGAAT, the figure is 0.999; as for AGAATGAGGTTACCGAAGATCAGGGAAACGCTTG, 0.381.
With AGAATGAGGTTATCCGTAGATCAGGGAAGAAAGT, the PBM binding z-score turned out to be 1.03.
The sequence TGAATGAGGTTAAAGATCAGGGAACGTGGCGTCG showed a PBM binding z-score of 0.495.
The sequence AGAATGAGGGTATTAAGATCAGGGAATTGCGGTC had a PBM binding z-score of 0.824.
Same read-out and setting: as for CTACCAACGTGAACAAGGTCGTTGATTACTATTC, the figure is 1.06; as for ACTAGTCGGTCAGCTGAGGTCACACACAATTCGG, 0.525.
For the sequence CCTTGGAGGACAGAAGGTCAGAGCTGTCCGCTTT, the PBM binding z-score was -2.25.
TGTCAAGGTTCAAAGGTAACGTAAGTATCCACAC returned a PBM binding z-score of 0.633.

The test system of the next assay is PPARg homodimer (NR concentration 180 nM). The description is as above. In a few lines:
as §1
As for GCAGACAGGTGAAACGCAGATAACTCAGGGTGGC, the PBM binding z-score is 0.214.
Same read-out and setting: with AGAATGAGGTTAAGATCACGGAAACAGAATACAT the figure was 1.19; with ATCGAAAGGTCGTAGGTGAGTATACCCACCCGAA, 1.97; with CCTATTAGTCGACCATAAGGGCAACCGAAGCTCG, 0.749.
In the case of ACAGACAGGTGATGGAGGTAACTCAGGCTATCAT, the PBM binding z-score was -0.281.
Consider TCTAGCAGGCCAGAGGGTCACTCCAGAGGTACGG, for which the PBM binding z-score worked out at 0.69.
With AGAACTAGGGCACGCTGAGTTGATAGCAGAGTAG, the PBM binding z-score came to 0.0464.
In turn, CGTCAAAGTTCAAGGTAACTTAACAGAAAGCAGC displayed a PBM binding z-score of 2.33.
CCTAGCAGGCCAAACTGGGTCACTCAAGGCTTGA showed a PBM binding z-score of 0.924.
For TAAATGAGGTTATAAGATCAGGGAACGTTGCAAA, the PBM binding z-score came to 0.912.
Sequence CCTACTGGGCCACGAAAGGTCATTAATTCAGTGA had a PBM binding z-score of 3.46.
GCTGCTAGGTCAACTGATGGACAGCTAAAGCTCG displayed a PBM binding z-score of 0.547.
AATCGGAGGACAAAGGTCAGAGCTACGCCAGTGA yielded a PBM binding z-score of 2.97.
For the sequence TCGAGTAGGTTAGTCGGGGCATTCAGCCAACATA, the PBM binding z-score is -0.242.
TCATATAGGTAAACAGGTGAAATTCCGTAAGTTA registered a PBM binding z-score of 1.3.
On the same count and under the same terms, as for CGAACTAGGTCATCCAGGACAGTGAGTACATTGA, the figure is 2.5; as for ATACCAAGGTGATCGTGAGGTCGCTGATACTAAC, 0.832.
Same read-out and setting: with TCGAGTAGGTTCGTCGGGGCATTCAGCCAACATA the figure was -0.174; with TAGCCTAGGTCAGATAGGGCCAGTATACGCTATA, 0.391; with CAAACTAGGTCACCGGAAGGTCACAGTCCGCATG, 8.88.
Same read-out and setting: with CACACTAGGTCAAGGTCAAAGTCGGTTTGTGCCA the figure was 7.79; with ACTATTAGTTGAGACGAGGGCAACCAATAGGTTG, 0.0729; with ATATGTAGGGTAGCTGGGGTCATTCAGACTAGGC, 2.54.
In turn, CCGAGTAGGATATGGGGCATTCAGGCAACGGTGA came in with a PBM binding z-score of 0.55.
As for ATCGACAGGTCGTGAGGTGAGTATACAGAAAGGC, the PBM binding z-score is 0.776.
Consider GCGTCTGGGGCATCAGCAGGTTACCATAACTTAA, for which the PBM binding z-score was 0.169.
The same measure, in the same setting: as for CCGACTGGGGCAAGGCTACCATAACGCACAGCCA, the figure is -0.287; as for CAAACTAGGTCACCGGTAGGTCAAAGTCCGCATG, 4.51; as for TCTTGTAGATCAGCAGTTTAAGAAAGCTGGCCAA, -0.0273.
CAGCCTAGGTCAGGCCCAGTATAGGAGGAACGTT: the PBM binding z-score is 0.325.
Sequence ATATATAGGTTAGCTGGGGTCATTCAGACTAGGC registered a PBM binding z-score of 2.62.
Sequence GCTTACGGTTCAAAGGTTATAGCATGAATAGAAT had a PBM binding z-score of 0.99.
For the sequence AGAATGAGGTTACCGAAGATCAGGGAAACGCTTG, the PBM binding z-score was found to be 0.444.
On the same count and under the same terms, with AGAATGAGGTTATCCGTAGATCAGGGAAGAAAGT the figure was 0.547; with TGAATGAGGTTAAAGATCAGGGAACGTGGCGTCG, 1.15.
As for AGAATGAGGGTATTAAGATCAGGGAATTGCGGTC, the PBM binding z-score was 0.506.
In turn, CTACCAACGTGAACAAGGTCGTTGATTACTATTC gave a PBM binding z-score of 0.913.
On the same count and under the same terms, with ACTAGTCGGTCAGCTGAGGTCACACACAATTCGG the figure was 3.35.
CCTTGGAGGACAGAAGGTCAGAGCTGTCCGCTTT displayed a PBM binding z-score of 1.98.
For the sequence TGTCAAGGTTCAAAGGTAACGTAAGTATCCACAC, the PBM binding z-score is 3.16.
